Laboratory results from PubChem BioAssay (Tox21).
Inconclusive results are not listed. Activity calls are given as the source filed them. Unless noted, the call rests on the fitted dose curve; in most records, active means well fitted curve in the direction sought with a large enough effect in the repeat runs; inconclusive means weak or mixed curves; inactive means no such curve, though single readings can be large; an effect the other way counts as inactive or inconclusive.

Columns and labels:
[1] = qHTS assay to identify small molecule antagonists of the estrogen receptor beta (ER-beta) signaling pathway - cell viability counter screen (AID 1259382);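 further: HEK293T cells carrying ER-beta-UAS-bla reporter stimulated with estradiol; series mostly up to about 92 µM; nearly all actives have a fitted effect of over 55% in size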
Method in brief: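 Luminescent ATP read-out (CellTiter-Glo, 30 min, RT) taken in the same wells as the bla reporter assay. HEK293T ER-beta-UAS-bla cells in 2% charcoal-stripped FBS were exposed to compounds with 1nM E2 for 16 hr at 37C.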

[2] = biological target: Estrogen receptor (Homo sapiens) (UniProt P03372); assay: qHTS assay to identify small molecule agonists of the estrogen receptor alpha (ER-alpha) signaling pathway in the presence of an antagonist (AID 1259383; calls by dose curve; further: top concentration of the series differs between compounds; nearly all actives have a fitted effect of over 15% in size)
Method in brief: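 Luciferase luminescence (ONE-Glo, 30min at room temperature) measured in VM7Luc4E2 cells after 22hr compound exposure at 15 concentrations, with 10.0nM ICI-182,780 final present; cells express endogenous ER-alpha and carry four EREs upstream of luciferase.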

[3] = qHTS assay to identify small molecule agonists or antagonists of the thyroid stimulating hormone receptor (TSHR) signaling pathway - wild type cell line counter screen (AID 1259384; calls by dose curve)
Method in brief: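 Wild-type Hek293 cells, 800/well, 18 h at 37C, then compound with Ro20-1724 for 30 min RT. cAMP by HTRF (cAMP-d2/anti-cAMP cryptate), 1 h RT, fluorescence read. 15 concentrations, triplicates.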

[4] = biological target: Thyrotropin receptor (Homo sapiens) (UniProt P16473); assay: qHTS assay to identify small molecule antagonists of the thyroid stimulating hormone receptor (TSHR) signaling pathway (AID 1259385; calls by dose curve; further: nearly all actives have a fitted effect of over 20% in size)
Method in brief: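 TSHR-HEK293 cells (800/well) plated 18 h, then compounds with Ro20-1724 and TSH at 1.5 ng/mL final, 30 min at room temperature. cAMP quantified by HTRF (cAMP-d2/anti-cAMP-cryptate, 1 h); 15 concentrations in triplicate.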

[5] = qHTS assay to identify small molecule agonists of the estrogen receptor alpha (ER-alpha) signaling pathway in the presence of an antagonist - cell viability counter screen (AID 1259386);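 further: series mostly up to about 92 µM; cells exposed to compounds for 22 h at 37 °C before the viability read; nearly all actives have a fitted effect of over 30% in size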
Method in brief: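 Read-out: CellTiter-Fluor fluorescence after 1hr reagent incubation, measured in the same wells as the luciferase readout. VM7Luc4E2 cells were exposed to 15 compound concentrations with 10.0nM ICI-182,780 for 22hr at 37C.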

[6] = biological target: Progesterone receptor (Homo sapiens) (UniProt P06401); assay: qHTS assay to identify small molecule agonists of the progesterone receptor (PR) signaling pathway (AID 1346784; calls by dose curve; further: nearly all actives have a fitted effect of over 30% in size)
Method in brief: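 HEK 293T PR-UAS-bla reporter cells, 2% charcoal-stripped FBS; 6 hr settle at 37C/5% CO2, compound (DMSO) 16 hr, LiveBLAzer B/G FRET substrate 2 hr RT, fluorescence intensity read.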

[7] = biological target: Progesterone receptor (Homo sapiens) (UniProt P06401); assay: qHTS assay to identify small molecule antagonists of the progesterone receptor (PR) signaling pathway (AID 1346795; active means well fitted inhibition curve with a large enough effect in the signal ratio in the repeat runs, not every such curve was filed as active; the % refers to the signal ratio)
Method in brief: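 Beta-lactamase reporter, HEK293T PR-UAS-bla line; 2% charcoal-stripped FBS; 6 hr pre-incubation, 37C/5% CO2. Compound + R5020 1 nM final, 16 hr. LiveBLAzer B/G FRET substrate, 2 hr RT; fluorescence intensity read.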

[8] = qHTS assay to identify small molecule agonists of the progesterone receptor (PR) signaling pathway - cell viability counter screen (AID 1346799; calls by dose curve; further: nearly all actives have a fitted effect of over 45% in size)
Method in brief: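 HEK293T PR-UAS-bla, 3,000 cells/well, 2% charcoal-stripped FBS; 6 h settle, compound 16 h at 37C/5% CO2; LiveBLAzer 2 h RT, then CellTiter-Glo 30 min RT, luminescence read.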

[9] = qHTS assay to identify small molecule antagonists of the TGF-beta/Smad signaling pathway - cell viability counter screen (AID 1346824); further: nearly all actives have a fitted effect of over 50% in size
Method in brief: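 SBE-bla HEK 293T cells, incubated overnight, then compound plus 0.25 ng/mL TGF-beta1 (stock added) for 5 hr at 37 C. Viability was read in the same wells by CellTiter-Glo luminescence after 30 min at room temperature.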

[10] = qHTS assay to identify small molecule agonists of the TGF-beta/Smad signaling pathway - cell viability counter screen (AID 1346829); further: top concentration of the series differs between compounds; nearly all actives have a fitted effect of over 45% in size
Method in brief: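 Compound-treated SBE-bla HEK 293T cells (5 hr, 37 C) were assessed for viability with CellTiter-Glo in parallel with the reporter read.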

[11] = biological target: Thyrotropin-releasing hormone receptor (Homo sapiens) (UniProt P34981); assay: qHTS assay to identify small molecule antagonists of the thyrotropin-releasing hormone receptor (TRHR) signaling pathway (AID 1346877; active means well fitted inhibition curve with a large enough effect in the repeat runs, not every such curve was filed as active; further: series mostly up to about 51 µM)
Method in brief: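 HEK293/TRHR cells, 18 h, 37 °C; Ca2+ dye 2 h; cpd 5 min RT; TRH 1 nM final; fluorescence read 3 min, 1 s intervals; 15 concs, triplicate.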

[12] = biological target: Thyrotropin-releasing hormone receptor (Homo sapiens) (UniProt P34981); assay: qHTS assay to identify small molecule agonists of the thyrotropin-releasing hormone receptor (TRHR) signaling pathway (AID 1346891; calls by dose curve;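 further: HEK293 cells expressing TRHR with calcium dye readout; series mostly up to about 58 µM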)
Method in brief: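 HEK293/TRHR cells, 1500 per well, 18 h 37 °C; Ca dye 2 h 37 °C; pin-tool compound addition (agonist mode); kinetic fluorescence 3 min, 1 s reads; 15 concentrations, triplicate.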

[13] = Human pregnane X receptor (PXR) small molecule agonists, qHTS cell viability counter screen (AID 1346977); further: nearly all actives have a fitted effect of over 50% in size
Method in brief: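 Fluorescence read-out (CellTiter-Fluor) of viability in PXR-Luc HepG2 cells, multiplexed with the luciferase agonist read. Compounds in DMSO added after 5hr plating; 24hr total exposure at 37C, 5% CO2.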

[14] = Caspase-3/7 induction in HepG2 cells by small molecules, qHTS assay (AID 1346978); further: nearly all actives have a fitted effect of over 15% in size
Method in brief: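 Wild-type HepG2 cells, 2,000/well, settled 5 hr at 37 C and 5% CO2, then compound-treated for 17 hr; caspase-3/7 activity read by luminescent Caspase-Glo 3/7 after 30 min at room temperature.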

[15] = Caspase-3/7 induction in CHO-K1 cells by small molecules, qHTS cell viability counter screen (AID 1346979); further: nearly all actives have a fitted effect of over 35% in size
Method in brief: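 CHO-K1 wt, 1,500 cells/well; 5hr pre-incubation 37C/5% CO2; compound pin transfer (DMSO); 16hr exposure; CellTiter-Fluor added, 1hr, fluorescence read.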

[16] = Caspase-3/7 induction in CHO-K1 cells by small molecules, qHTS assay (AID 1346980); further: nearly all actives have a fitted effect of over 15% in size
Method in brief: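 Wild-type CHO-K1 cells exposed to compounds for 17hr at 37 C, 5% CO2. Caspase-3/7 activity then measured by Caspase-Glo 3/7 luminescence after 30min at room temperature.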

[17] = Caspase-3/7 induction in HepG2 cells by small molecules, qHTS cell viability counter screen (AID 1346981); further: series mostly up to about 92 µM; nearly all actives have a fitted effect of over 30% in size
Method in brief: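 Fluorescence read-out of live-cell protease activity (CellTiter-Fluor) after 1 hr with reagent. This was measured in the same wells as the caspase-3/7 luminescence, on HepG2 cells exposed to DMSO-dissolved compounds for 16 hr at 37 C.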

[18] = qHTS assay to identify small molecule antagonists of the progesterone receptor (PR) signaling pathway - cell viability counter screen (AID 1346798); further: series mostly up to about 92 µM; nearly all actives have a fitted effect of over 50% in size
Method in brief: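 Luminescence readout (CellTiter-Glo, 30 min, RT) of viability in PR-UAS-bla HEK293T cells exposed to compound and R5020 agonist for 16 hr at 37C, 5% CO2; run in the same wells as the beta-lactamase reporter read.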

[19] = qHTS assay to identify small molecule agonists of the TGF-beta/Smad signaling pathway (AID 1346859; active means well fitted activation curve with a large enough effect in the signal ratio in the repeat runs, not every such curve was filed as active; the % refers to the signal ratio; further: series mostly up to about 77 µM)
Method in brief: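 Read-out: fluorescence at 460 and 530 nm (405 nm excitation) after a 2 hr room-temperature incubation with beta-lactamase FRET substrate. SBE-bla HEK 293T cells had been treated with test compounds for 5 hr at 37 C.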

Measured: Potency

Sequence of Thyrotropin-releasing hormone receptor (Homo sapiens) (P34981 whole entry, looked up): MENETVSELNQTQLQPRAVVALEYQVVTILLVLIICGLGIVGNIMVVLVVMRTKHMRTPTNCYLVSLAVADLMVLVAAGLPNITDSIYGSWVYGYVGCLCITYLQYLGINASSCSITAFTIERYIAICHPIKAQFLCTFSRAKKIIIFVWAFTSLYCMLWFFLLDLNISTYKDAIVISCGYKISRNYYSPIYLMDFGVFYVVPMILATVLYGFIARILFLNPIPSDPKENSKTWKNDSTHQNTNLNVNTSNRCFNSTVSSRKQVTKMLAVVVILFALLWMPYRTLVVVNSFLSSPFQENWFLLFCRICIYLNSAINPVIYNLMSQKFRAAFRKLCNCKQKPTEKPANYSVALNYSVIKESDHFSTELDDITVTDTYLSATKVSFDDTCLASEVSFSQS
Sequence of Estrogen receptor (Homo sapiens) (P03372 whole entry, looked up): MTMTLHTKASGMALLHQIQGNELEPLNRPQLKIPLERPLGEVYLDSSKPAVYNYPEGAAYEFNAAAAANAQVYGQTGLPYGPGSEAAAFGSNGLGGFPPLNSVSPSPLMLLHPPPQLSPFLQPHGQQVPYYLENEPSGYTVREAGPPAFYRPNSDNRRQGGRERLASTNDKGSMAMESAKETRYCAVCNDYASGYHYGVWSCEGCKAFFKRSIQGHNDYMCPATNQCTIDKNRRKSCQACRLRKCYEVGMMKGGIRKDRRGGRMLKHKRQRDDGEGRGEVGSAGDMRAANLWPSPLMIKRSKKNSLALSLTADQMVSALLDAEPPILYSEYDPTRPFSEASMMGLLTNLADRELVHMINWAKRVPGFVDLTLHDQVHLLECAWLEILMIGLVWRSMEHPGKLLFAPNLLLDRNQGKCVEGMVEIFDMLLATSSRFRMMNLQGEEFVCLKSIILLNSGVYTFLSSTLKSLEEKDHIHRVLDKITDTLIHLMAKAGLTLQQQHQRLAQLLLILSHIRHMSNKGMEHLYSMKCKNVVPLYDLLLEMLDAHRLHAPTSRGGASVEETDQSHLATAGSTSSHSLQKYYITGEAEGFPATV
Sequence of Progesterone receptor (Homo sapiens) (P06401 whole entry, looked up): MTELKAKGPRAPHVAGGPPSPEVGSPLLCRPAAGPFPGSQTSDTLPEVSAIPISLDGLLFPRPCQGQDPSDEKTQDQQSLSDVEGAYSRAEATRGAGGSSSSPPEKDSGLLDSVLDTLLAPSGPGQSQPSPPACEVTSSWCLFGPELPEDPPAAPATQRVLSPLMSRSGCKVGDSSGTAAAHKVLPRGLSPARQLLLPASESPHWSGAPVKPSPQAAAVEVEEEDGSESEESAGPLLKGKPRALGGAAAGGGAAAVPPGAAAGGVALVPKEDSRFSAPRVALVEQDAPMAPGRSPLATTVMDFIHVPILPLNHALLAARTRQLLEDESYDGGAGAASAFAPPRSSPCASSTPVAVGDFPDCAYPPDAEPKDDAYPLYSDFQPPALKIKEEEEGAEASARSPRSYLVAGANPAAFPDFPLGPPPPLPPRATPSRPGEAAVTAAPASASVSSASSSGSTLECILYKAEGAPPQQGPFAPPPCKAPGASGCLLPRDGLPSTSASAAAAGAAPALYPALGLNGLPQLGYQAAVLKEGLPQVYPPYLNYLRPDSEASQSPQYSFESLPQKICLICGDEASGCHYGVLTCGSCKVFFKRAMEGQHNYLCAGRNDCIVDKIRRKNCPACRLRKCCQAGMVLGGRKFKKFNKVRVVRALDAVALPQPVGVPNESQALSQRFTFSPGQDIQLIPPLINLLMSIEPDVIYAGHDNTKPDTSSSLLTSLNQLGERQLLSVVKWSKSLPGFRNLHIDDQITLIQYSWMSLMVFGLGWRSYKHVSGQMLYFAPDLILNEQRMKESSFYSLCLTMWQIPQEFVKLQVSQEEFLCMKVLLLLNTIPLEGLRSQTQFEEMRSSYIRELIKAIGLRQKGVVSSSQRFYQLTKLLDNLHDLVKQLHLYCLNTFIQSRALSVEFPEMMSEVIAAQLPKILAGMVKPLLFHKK
Sequence of Thyrotropin receptor (Homo sapiens) (P16473 whole entry, looked up): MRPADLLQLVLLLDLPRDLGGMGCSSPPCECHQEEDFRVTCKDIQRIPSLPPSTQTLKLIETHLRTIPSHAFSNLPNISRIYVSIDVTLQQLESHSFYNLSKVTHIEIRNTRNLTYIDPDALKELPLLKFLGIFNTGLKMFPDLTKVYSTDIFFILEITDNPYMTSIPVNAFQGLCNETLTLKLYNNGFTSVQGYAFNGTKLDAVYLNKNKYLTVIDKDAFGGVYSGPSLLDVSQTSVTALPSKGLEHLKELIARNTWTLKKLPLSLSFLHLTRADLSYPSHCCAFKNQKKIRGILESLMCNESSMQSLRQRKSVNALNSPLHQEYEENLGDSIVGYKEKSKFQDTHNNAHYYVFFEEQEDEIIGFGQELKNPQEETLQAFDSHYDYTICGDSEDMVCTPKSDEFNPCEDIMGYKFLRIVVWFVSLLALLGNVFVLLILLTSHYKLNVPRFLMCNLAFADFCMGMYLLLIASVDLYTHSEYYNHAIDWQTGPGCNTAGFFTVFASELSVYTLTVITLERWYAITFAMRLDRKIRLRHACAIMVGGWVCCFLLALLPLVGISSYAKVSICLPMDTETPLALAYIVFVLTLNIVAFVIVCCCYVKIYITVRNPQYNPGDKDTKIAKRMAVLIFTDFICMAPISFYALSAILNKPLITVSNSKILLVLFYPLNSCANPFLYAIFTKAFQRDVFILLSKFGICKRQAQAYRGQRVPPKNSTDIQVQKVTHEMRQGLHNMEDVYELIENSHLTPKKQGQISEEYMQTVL

CO[C@@]1(NC(=O)Cc2cccs2)C(=O)N2C(C(=O)O)=C(COC(N)=O)CS[C@@H]21
not listed: [18] | [19]
inactive: all other assays above

CC(=O)OCC(=O)Nc1cc(C#N)cc(NC(=O)COC(C)=O)c1Cl
not listed: [7]
inactive: all other assays above

CCCCCC(C)O (configuration not stated)
not listed: [7] | [11]
inactive: all other assays above

N#Cc1ccccc1O
not listed: [7] | [11]
inactive: all other assays above

Cc1cc(C)c(C(=O)O)c(C)c1
not listed: [11] | [18] | [19]
inactive: all other assays above

O=C(Cn1ccnc1[N+](=O)[O-])NCc1ccccc1
not listed: [15] | [19]
inactive: all other assays above

O=C1CCCCO1
not listed: [11] | [18]
inactive: all other assays above

O=C1OCCO1
not listed: [19]
inactive: all other assays above
